Source: the supplement of paper PMC10849652
About 7,900 targets were measured; listed, in parts, are those with a hit and a random draw of the rest. About 0.6% of all pairs of compound and target were hits. Unmarked numbers belong to inactive results.

How the values were obtained:
Assay in all cases: log2 fold change, soluble protein after heating vs DMSO (PISA); higher = thermal stabilisation; K562 cells, 10 uM, 30 min; active = over 0.2 and 3.5 SD of the protein, either way, in both replicates (recomputed)
erlotinib = compound: C#Cc1cccc(Nc2ncnc3cc(OCCOC)c(OCCOC)cc23)c1 [erlotinib]
In short: (§1)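 Aliquots of K562 cells (2×10^6 cells/mL) treated with 10 μM compound for 30 min were heated for 3 min over 48°C-58°C. After pooling and extraction in PBS with 0.5% NP-40 at 4°C, soluble protein from a 21,000xg, 90 min spin was quantified by TMTpro 16plex LC-MS/MS with channel sums equalised. Thermal stability is expressed against control samples, from duplicates, as a log2 fold change.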

[1] = compound: C/C(=N\NC(=O)C1=CC(=CC=C1)S(=O)(=O)N2CCOCC2)/C3=C(C=CC(=C3)Cl)O
In short: as §1

[2] = compound: C1=CC(=C(C=C1Cl)C2=NC3=NC=CN=C3C(=N2)NC4=CC=NC=C4)F
In short: as §1

[3] = compound: C1=CC(=CC=C1C2=NC3=C(N2)C=C(C=C3)C(=O)N)OC4=CC=C(C=C4)Cl
In short: as §1

[4] = compound: C1=CC2=C(C=CC(=C2)/C=C\3/C(=O)NC(=NCC4=CC=CS4)S3)N=C1
In short: as §1

[5] = compound: C1=CC2=NC=CN=C2C=C1/C=C/3\C(=O)NC(=O)S3
In short: as §1

[6] = compound: C1=CC=C(C=C1)C2=NC(=C(N2)C3=CC=NC=C3)C4=CC(=C(C=C4)Cl)O
In short: as §1

[7] = compound: C1=CC=C2C(=C1)C3=NNC4=CC=CC(=C43)C2=O
In short: as §1

[8] = compound: C1CCN(C1)C(=O)NC2=CC=CC(=C2)NC3=NC=C(C(=N3)NCCC4=CN=CN4)Br
In short: as §1

[9] = compound: C1CN(CCC1(CC2=CC=C(C=C2)Cl)N)C3=NC=NC4=C3C=CN4
In short: as §1

IRAK-1-4 Inhibitor I = compound: C1COCCN1CCN2C3=CC=CC=C3N=C2NC(=O)C4=CC(=CC=C4)[N+](=O)[O-] [IRAK-1-4 Inhibitor I]
In short: as §1

ibrutinib = compound: C=CC(=O)N1CCC[C@@H](n2nc(-c3ccc(Oc4ccccc4)cc3)c3c(N)ncnc32)C1 [ibrutinib]
In short: as §1

[10] = compound: CC(=O)c1cnc2ccc(-c3cc(Cl)c(O)c(Cl)c3)nc2c1N[C@H]1CC[C@H](CN(C)C)CC1
In short: as §1

ralimetinib = compound: CC(C)(C)Cn1c(N)nc2ccc(-c3[nH]c(C(C)(C)C)nc3-c3ccc(F)cc3)nc21 [ralimetinib]
In short: as §1

[11] = compound: CC(C)(O)CC(=O)NCCn1ccc2ncnc(Nc3ccc(Oc4cccc(C(F)(F)F)c4)c(Cl)c3)c21
In short: as §1

[12] = compound: CC(C)C1=C2N=C(C=C(N2N=C1)NCC3=CC=CC=C3)NCCCCCCN
In short: as §1

[13] = compound: CC(C)C[C@@H](C=O)NC(=O)[C@H](CC(C)C)NC(=O)[C@H](CC(C)C)NC(=O)OCc1ccccc1
In short: as §1

pinometostat = compound: CC(C)N(C[C@H]1O[C@@H](n2cnc3c(N)ncnc32)[C@H](O)[C@@H]1O)[C@H]1C[C@@H](CCc2nc3cc(C(C)(C)C)ccc3[nH]2)C1 [pinometostat]
In short: as §1

[14] = compound: CC1=C(C(CC(=O)N1)C2=CC=C(C=C2)C(F)(F)F)C(=O)NC3=C(C=C4C(=C3)C=NN4)F
In short: as §1

[15] = compound: CC1=C(C2=C(C=C1)C(=O)C3=CC=CC=C3N2CCCN)C
In short: as §1

Sequence of UniProt Q13428 (Q13428 whole entry, looked up): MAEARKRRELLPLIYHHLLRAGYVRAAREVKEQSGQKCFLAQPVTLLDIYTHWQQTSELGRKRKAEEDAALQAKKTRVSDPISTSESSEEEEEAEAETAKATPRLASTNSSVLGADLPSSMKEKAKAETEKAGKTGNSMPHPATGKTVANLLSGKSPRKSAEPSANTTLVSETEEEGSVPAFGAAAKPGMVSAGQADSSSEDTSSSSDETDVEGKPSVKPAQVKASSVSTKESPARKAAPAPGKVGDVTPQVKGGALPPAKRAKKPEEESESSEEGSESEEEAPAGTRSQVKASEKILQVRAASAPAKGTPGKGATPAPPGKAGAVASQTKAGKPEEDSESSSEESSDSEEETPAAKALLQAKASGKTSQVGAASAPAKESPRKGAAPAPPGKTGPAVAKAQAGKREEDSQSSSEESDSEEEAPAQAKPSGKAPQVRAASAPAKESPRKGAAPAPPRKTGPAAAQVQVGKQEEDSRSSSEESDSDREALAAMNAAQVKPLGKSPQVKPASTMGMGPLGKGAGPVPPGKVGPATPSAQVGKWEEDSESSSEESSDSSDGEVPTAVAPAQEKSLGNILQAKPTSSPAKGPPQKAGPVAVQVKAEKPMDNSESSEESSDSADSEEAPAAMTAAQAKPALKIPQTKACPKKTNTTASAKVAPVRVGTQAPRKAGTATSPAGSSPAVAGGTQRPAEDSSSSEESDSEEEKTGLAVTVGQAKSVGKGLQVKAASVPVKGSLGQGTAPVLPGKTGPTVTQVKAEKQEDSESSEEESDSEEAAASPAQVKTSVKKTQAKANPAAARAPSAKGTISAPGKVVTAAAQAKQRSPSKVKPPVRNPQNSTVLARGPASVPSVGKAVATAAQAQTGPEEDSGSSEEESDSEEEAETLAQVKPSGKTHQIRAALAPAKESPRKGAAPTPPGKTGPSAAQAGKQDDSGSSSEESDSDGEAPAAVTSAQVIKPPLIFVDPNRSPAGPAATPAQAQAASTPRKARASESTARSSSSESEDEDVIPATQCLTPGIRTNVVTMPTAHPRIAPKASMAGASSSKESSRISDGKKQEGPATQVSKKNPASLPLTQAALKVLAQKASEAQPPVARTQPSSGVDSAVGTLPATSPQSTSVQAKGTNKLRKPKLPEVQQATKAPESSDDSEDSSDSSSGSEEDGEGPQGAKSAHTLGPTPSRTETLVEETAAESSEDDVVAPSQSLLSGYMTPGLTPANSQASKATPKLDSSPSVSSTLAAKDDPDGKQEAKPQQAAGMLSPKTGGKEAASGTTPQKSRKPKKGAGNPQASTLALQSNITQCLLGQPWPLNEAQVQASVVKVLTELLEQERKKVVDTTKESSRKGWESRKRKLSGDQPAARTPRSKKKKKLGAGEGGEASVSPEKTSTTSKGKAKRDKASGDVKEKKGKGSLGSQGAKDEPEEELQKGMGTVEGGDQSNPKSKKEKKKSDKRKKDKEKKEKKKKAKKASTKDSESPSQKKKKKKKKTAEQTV
Sequence of UniProt Q9BVV7 (Q9BVV7 whole entry, looked up): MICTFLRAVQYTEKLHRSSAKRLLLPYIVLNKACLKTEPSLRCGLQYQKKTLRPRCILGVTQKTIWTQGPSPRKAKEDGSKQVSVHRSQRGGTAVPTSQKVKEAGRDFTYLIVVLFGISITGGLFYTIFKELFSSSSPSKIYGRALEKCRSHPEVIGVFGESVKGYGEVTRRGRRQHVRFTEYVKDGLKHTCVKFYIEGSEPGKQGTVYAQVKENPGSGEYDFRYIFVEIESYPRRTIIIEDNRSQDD
Sequence of UniProt P51692 (P51692 whole entry, looked up): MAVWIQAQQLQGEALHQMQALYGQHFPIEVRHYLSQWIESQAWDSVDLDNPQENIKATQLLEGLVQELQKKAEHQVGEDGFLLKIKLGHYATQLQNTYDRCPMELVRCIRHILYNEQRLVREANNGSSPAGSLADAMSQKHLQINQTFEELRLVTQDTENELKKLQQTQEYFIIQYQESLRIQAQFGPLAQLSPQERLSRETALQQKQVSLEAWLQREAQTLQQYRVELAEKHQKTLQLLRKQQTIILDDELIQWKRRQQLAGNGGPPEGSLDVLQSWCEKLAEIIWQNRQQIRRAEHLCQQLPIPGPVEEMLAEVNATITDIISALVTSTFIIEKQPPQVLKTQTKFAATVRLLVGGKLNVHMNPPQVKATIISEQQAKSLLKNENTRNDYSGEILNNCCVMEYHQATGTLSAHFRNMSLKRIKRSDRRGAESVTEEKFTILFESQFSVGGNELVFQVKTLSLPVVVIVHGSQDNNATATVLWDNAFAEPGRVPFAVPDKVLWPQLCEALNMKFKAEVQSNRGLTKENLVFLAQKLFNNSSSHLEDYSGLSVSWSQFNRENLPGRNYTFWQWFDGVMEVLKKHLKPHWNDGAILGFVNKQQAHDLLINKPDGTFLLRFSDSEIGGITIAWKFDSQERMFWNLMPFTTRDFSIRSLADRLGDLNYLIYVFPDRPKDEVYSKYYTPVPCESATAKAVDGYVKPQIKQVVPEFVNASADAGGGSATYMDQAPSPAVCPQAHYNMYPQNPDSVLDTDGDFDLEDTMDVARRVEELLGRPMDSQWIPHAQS
Sequence of UniProt Q92844 (Q92844 whole entry, looked up): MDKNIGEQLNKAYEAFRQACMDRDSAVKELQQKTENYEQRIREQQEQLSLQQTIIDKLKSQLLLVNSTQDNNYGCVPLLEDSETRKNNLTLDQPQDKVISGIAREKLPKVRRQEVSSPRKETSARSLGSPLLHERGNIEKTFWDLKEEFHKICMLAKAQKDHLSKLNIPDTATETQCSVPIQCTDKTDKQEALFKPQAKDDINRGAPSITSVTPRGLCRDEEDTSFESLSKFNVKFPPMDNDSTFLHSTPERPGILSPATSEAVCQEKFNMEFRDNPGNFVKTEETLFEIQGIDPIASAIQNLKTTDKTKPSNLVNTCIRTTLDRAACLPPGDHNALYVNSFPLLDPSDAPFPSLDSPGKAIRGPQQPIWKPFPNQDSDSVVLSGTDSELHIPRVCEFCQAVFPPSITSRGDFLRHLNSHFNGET
Sequence of UniProt O60264 (O60264 whole entry, looked up): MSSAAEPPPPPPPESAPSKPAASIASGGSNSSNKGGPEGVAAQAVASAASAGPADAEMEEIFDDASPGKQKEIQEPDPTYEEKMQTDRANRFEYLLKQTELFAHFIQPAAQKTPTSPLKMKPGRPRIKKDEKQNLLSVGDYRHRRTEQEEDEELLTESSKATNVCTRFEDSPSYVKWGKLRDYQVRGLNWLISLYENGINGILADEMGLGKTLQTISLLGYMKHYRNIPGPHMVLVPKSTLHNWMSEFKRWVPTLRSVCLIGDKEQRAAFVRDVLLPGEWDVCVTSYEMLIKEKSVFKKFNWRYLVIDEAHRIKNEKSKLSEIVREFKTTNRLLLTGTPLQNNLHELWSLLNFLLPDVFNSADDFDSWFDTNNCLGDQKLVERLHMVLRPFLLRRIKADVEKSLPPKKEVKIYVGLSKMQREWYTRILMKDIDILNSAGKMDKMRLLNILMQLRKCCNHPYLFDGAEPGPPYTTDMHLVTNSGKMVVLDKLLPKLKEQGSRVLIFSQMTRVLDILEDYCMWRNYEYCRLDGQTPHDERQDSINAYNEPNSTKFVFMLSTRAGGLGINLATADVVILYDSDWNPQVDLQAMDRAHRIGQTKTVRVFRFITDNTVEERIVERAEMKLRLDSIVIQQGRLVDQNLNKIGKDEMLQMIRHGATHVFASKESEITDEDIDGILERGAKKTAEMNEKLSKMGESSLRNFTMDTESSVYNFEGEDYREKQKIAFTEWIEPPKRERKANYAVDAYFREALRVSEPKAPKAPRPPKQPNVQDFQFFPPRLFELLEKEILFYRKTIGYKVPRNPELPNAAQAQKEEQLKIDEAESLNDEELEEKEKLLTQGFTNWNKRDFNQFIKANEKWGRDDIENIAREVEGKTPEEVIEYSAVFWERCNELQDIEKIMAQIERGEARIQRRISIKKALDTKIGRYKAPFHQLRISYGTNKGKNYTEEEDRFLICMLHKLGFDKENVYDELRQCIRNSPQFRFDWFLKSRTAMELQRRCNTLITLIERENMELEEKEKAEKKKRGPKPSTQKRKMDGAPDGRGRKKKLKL
Sequence of UniProt P08047 (P08047 whole entry, looked up): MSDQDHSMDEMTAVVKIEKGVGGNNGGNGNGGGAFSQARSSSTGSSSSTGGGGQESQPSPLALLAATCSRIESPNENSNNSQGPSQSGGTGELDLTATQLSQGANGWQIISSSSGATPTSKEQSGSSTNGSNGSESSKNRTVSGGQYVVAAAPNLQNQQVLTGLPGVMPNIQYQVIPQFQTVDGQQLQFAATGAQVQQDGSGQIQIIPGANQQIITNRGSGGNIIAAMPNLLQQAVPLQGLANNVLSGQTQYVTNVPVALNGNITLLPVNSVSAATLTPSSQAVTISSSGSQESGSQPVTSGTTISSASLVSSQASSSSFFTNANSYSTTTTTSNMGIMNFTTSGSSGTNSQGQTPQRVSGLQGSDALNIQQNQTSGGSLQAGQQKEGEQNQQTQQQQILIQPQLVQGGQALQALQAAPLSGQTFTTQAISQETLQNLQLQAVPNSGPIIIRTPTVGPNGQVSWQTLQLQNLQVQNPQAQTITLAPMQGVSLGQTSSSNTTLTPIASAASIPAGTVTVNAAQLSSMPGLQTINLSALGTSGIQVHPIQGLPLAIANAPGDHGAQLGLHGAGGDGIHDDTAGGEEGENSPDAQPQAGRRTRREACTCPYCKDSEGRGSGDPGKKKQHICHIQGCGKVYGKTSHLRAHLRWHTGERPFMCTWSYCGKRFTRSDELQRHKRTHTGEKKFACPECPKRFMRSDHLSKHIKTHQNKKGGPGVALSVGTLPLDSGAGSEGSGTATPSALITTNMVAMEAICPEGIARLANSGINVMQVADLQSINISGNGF
Sequence of UniProt Q9UNL2 (Q9UNL2 whole entry, looked up): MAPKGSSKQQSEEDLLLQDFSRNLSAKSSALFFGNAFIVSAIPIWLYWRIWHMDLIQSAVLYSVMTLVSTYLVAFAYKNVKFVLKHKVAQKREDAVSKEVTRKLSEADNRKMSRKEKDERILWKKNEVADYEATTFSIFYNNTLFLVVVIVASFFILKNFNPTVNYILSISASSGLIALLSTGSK

Target	log2 fold change (erlotinib)	log2 fold change [1]	log2 fold change [2]	log2 fold change [3]	log2 fold change [4]	log2 fold change [5]	log2 fold change [6]	log2 fold change [7]	log2 fold change [8]	log2 fold change [9]	log2 fold change (IRAK-1-4 Inhibitor I)	log2 fold change (ibrutinib)	log2 fold change [10]	log2 fold change (ralimetinib)	log2 fold change [11]	log2 fold change [12]	log2 fold change [13]	log2 fold change (pinometostat)	log2 fold change [14]	log2 fold change [15]
SRI (UniProt P30626)	-0.042	0.113	0.322	0.025	0.09	0.121	0.185	0.016	-0.037	-0.041	-0.017	-0.032	-0.014	-0.039	-0.108	0.026	-0.048	-0.036	0.069	0.201
SSR3 isoform 2 (UniProt Q9UNL2)	0.019	0.054	-0.013	-0.003	-0.187	0.037	0.006	0.028	-0.119	-0.011	0.158	0.029	0.132	0.06	0.031	0.01	-0.049	-0.134	0.036	-0.022
ST3GAL2 (UniProt Q16842)	0.032	0.07	-0.069	0.009	-0.085	-0.052	-0.057	0.045	-0.024	0.108	-0.183	-0.105	-0.115	-0.009	0.119	-0.12	0.066	-0.031	-0.037	0.046
SMARCA5 (UniProt O60264)	0.103	0.044	-0.058	0.005	-0.012	0.078	0.052	-0.103	-0.109	-0.227	-0.108	-0.135	0.103	0.033	-0.113	-0.025	0.084	0.068	-0.135	-0.97 (active)
SLC25A42 (UniProt Q86VD7)	0.08	0.01	0.089	0.01	-0.032	-0.026	0.079	-0.137	-0.086	0.066	0.034	0.045	-0.002	0.041	0.015	0.014	-0.037	-0.027	-0.045	0.077
STARD7 (UniProt Q9NQZ5)	-0.021	0.084	0.024	0.086	0.031	0.009	0.017	0.067	0.006	-0.029	-0.012	0.055	-0.026	-0.01	-0.051	-0.057	0.028	-0.009	-0.019	-0.003
SRPRA (UniProt P08240)	-0.01	0.061	0.073	0.007	0.054	-0.048	0.063	0.003	0.001	0.006	-0.024	0.015	-0.028	-0.002	-0.058	0.021	-0.006	-0.001	-0.033	0.269 (active)
TANK (UniProt Q92844)	-0.019	-0.031	0.101	-0.048	0.002	0.053	-0.024	-0.028	0.014	0.01	-0.035	0.087	-0.181	0.034	-0.024	0.007	0.127	-0.047	0.033	-0.053
TIMM21 (UniProt Q9BVV7)	0.026	0.068	0.004	-0.008	0.035	-0.001	-0.001	0.081	-0.002	0.021	-0.009	-0.02	-0.026	-0.01	0.011	-0.169	0.099	-0.02	-0.013	0.063
STAT5B (UniProt P51692)	0.027	-0.148	0.035	0.071	0.028	-0.013	-0.007	-0.061	-0.077	-0.013	-0.153	-0.146	0.018	0.121	-0.401	-0.119	0.044	-0.095	-0.109	-0.022
SP1 (UniProt P08047)	-0.055	-0.03	-0.046	0.043	0.006	0.01	0.001	-0.031	0.047	-0.019	0.013	0.024	0.029	-0.049	-0.031	-0.05	0.064	0.04	0.043	-0.312 (active)
TBCD (UniProt Q9BTW9)	0.022	0.06	0.059	0.022	0.069	0.029	-0.025	-0.01	-0.016	-0.021	0.019	-0.019	-0.004	0.01	-0.034	-0.083	0.01	-0.061	0.068	-0.086
SSB (UniProt P05455)	-0.05	0.045	0.013	0.028	-0.043	-0.014	-0.056	-0.169	-0.151	-0.03	-0.006	-0.038	-0.209	0.017	0.001	-0.038	0.011	-0.005	0.071	-0.474 (active)
SLC7A6OS (UniProt Q96CW6)	-0.015	0.018	0.035	-0.039	0.007	0.042	0.045	-0.025	-0.015	0.022	0.018	-0.027	0.046	0.134	-0.032	0.045	-0.019	0.273 (active)	0.014	-0.199
TCOF1 isoform 4 (UniProt Q13428)	0.035	-0.005	-0.005	-0.008	-0.002	0.014	-0.024	-0.001	-0.043	-0.107	-0.009	-0.034	-0.13	0.028	0.023	-0.042	-0.083	0.024	0.015	-0.664 (active)
SUGP1 (UniProt Q8IWZ8)	0.039	0.093	-0.027	-0.029	-0.01	0.005	0	-0.012	-0.03	-0.001	0.008	-0.024	-0.08	-0.023	-0.003	-0.127	0.061	-0.017	0.011	-0.003
